Experimental data: article PMC5540273 (PLoS ONE, 2017)

Experiments:
Conditions in all cases: concentration: 1 μM, replicates: in singlicate; n = 1
[1] = test system: CDK4
[2] = test system: CDK5
[3] = test system: CDK7
[4] = test system: CDK8
[5] = test system: CDK9
[6] = test system: CDKL1
[7] = test system: CDKL2
[8] = test system: CDKL3
[9] = test system: CDKL5
[10] = test system: CHEK1
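Note: KINOMEscan kinase panel screen.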

Row | Compound | %Inh [1] [%] | %Inh [2] [%] | %Inh [3] [%] | %Inh [4] [%] | %Inh [5] [%] | %Inh [6] [%] | %Inh [7] [%] | %Inh [8] [%] | %Inh [9] [%] | %Inh [10] [%]
1 | COc1ccccc1CNC(=O)c1cc(C(=O)c2ccccc2C)c[nH]1 [GSK364507] | 0 | 9 | 0 | 5 | 0 | 10 | 16 | 0 | 0 | 0
2 | Cc1cccc(-c2nc(C)cc(Nc3ccncc3)n2)n1 [GSK257997] | 28 | 0 | 0 | 0 | 95.9 | 3 | 0 | 0 | 6 | 0
3 | Fc1cc(Cl)ccc1Nc1ccnc2cc(-c3ccc(CN4CCCCC4)o3)ccc12 [GW560116] | 35 | 0 | 0 | 28 | 0 | 0 | 2 | 0 | 0 | 0
4 | Cc1c(O)cccc1Nc1ccnc2ccc(C(F)(F)F)cc12.Cl [GW466413] | 33 | 0 | 0 | 18 | 0 | 0 | 5 | 0 | 0 | 0
5 | Cn1ccc2ncnc(Oc3ccc(Nc4nc5ccccc5[nH]4)cc3)c21 | 0 | 0 | 0 | 6 | 0 | 18 | 0 | 11 | 0 | 0
6 | CC(C)(C)c1ccc(C(=O)Nc2cn3cc(-c4cccnc4)ccc3n2)cc1 | 0 | 3 | 35 | 6 | 12 | 39 | 6 | 20 | 0 | 25
7 | Cc1cc(NCC(c2ccccc2)c2ccccc2)nc(NCc2ccc(C(F)(F)F)cc2)n1 [GW497681] | 0 | 0 | 0 | 28 | 0 | 0 | 12 | 0 | 0 | 0
8 | NC(=O)c1nnc2ccccc2c1N | 0 | 0 | 14 | 26 | 15 | 44 | 1 | 17 | 9 | 0
